Measured values taken from PubChem BioAssay AID1159580 (chemical genetic matrix, 2015).
About 2,000 (36%) of roughly 5,500 compounds were called active. Another 18% or so got no clear call; they are omitted. No stated cut-off is given here; in the data, active means normalized growth mostly below about 0.91 (no sharp cut-off); inconclusive means no clear call, values can overlap the other calls; inactive means mostly above about 0.92. This is one part of the list.

Assay: chemical genetic growth profiling, strain panel (AID 1159580);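 further: tested at 20 µM; growth read once vehicle control cultures reached saturation at 30 °C; 1 = growth at the plate median or of vehicle wells; lower values mean less growth of the strain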
Settings: growth OD
[1] = S. cerevisiae deletion strains, locus YHR030C, strain SLT2, active compounds read low

Measured: normalized growth

CN1CCN(C(c2ccccc2)c2ccc(Cl)cc2)CC1 (stereo unspecified)
inactive: [1] 0.974 | S. cerevisiae deletion strains, locus YHR079C, strain IRE1, active compounds read low 0.986 | S. cerevisiae deletion strains, locus YJL095W, strain BCK1, active compounds read low 0.974 | S. cerevisiae deletion strains, locus YJR066W, strain TOR1, active compounds read low 0.979 | S. cerevisiae deletion strains, locus YLR113W, strain HOG1, active compounds read low 0.962 | S. cerevisiae deletion strains, locus YNL183C, strain NPR1, active compounds read low 0.914 | S. cerevisiae deletion strains, locus YOR231W, strain MKK1, active compounds read low 0.981 | S. cerevisiae deletion strains, locus YPL256C, strain CLN2, active compounds read low 0.951

CC(C)(C)OC(=O)N1CCN(Cc2ccccc2)CC1
inactive: S. cerevisiae deletion strains, locus YAL013W, strain DEP1, active compounds read low 1 | S. cerevisiae deletion strains, locus YBR229C, strain ROT2, active compounds read low 1 | S. cerevisiae deletion strains, locus YDL101C, strain DUN1, active compounds read low 1.02 | S. cerevisiae deletion strains, locus YDR150W, strain NUM1, active compounds read low 1.03 | S. cerevisiae deletion strains, locus YEL061C, strain CIN8, active compounds read low 0.98 | S. cerevisiae deletion strains, locus YGR078C, strain PAC10, active compounds read low 0.999 | S. cerevisiae deletion strains, locus YGR229C, strain SMI1, active compounds read low 1.02 | [1] 1.08 | S. cerevisiae deletion strains, locus YHR087W, strain rtc3, active compounds read low 0.991 | S. cerevisiae deletion strains, locus YJR043C, strain POL32, active compounds read low 0.998 | S. cerevisiae deletion strains, locus YJR075W, strain HOC1, active compounds read low 1 | S. cerevisiae deletion strains, locus YKL190W, strain CNB1, active compounds read low 1.01 | S. cerevisiae deletion strains, locus YLR039C, strain RIC1, active compounds read low 0.967 | S. cerevisiae deletion strains, locus YLR058C, strain SHM2 (second series), active compounds read low 0.986 | S. cerevisiae deletion strains, locus YLR085C, strain ARP6, active compounds read low 0.997 | S. cerevisiae deletion strains, locus YLR262C, strain YPT6, active compounds read low 1.04 | S. cerevisiae deletion strains, locus YML094W, strain GIM5, active compounds read low 0.989 | S. cerevisiae deletion strains, locus YMR219W, strain ESC1, active compounds read low 0.994 | S. cerevisiae deletion strains, locus YMR263W, strain SAP30, active compounds read low 1.01 | S. cerevisiae deletion strains, locus YNL153C, strain GIM3, active compounds read low 1 | S. cerevisiae deletion strains, locus YNL298W, strain CLA4 (second series), active compounds read low 1.01 | S. cerevisiae deletion strains, locus YNL322C, strain KRE1, active compounds read low 1 | S. cerevisiae deletion strains, locus YNR030W, strain Alg12, active compounds read low 0.992 | S. cerevisiae deletion strains, locus YOL006C, strain TOP1, active compounds read low 1.08 | S. cerevisiae deletion strains, locus YPL055C, strain LGE1, active compounds read low 1.03 | S. cerevisiae deletion strains, locus YPL241C, strain CIN2, active compounds read low 1.01 | S. cerevisiae deletion strains, locus YPR135W, strain CTF4, active compounds read low 1.04 | S. cerevisiae strains, strain wild type, active compounds read low 1.02
